Test results published in PubChem BioAssay AID2284359 (EPA ToxCast).
Records with an inconclusive call do not appear. The source made the active and inactive calls. How the source made its calls: active means hit-call score of the fitted dose curve at least 0.9, where 1 is the maximum; inconclusive means response in the unintended direction; inactive means score below 0.9.

assay: ATG_M_06_EcoTox2: Attagene TRANS-FACTORIAL EcoTox-2 HepG2 Assay for M06 Transcription Factor (Internal Marker)
Method: ATG_EcoTox2 is a cell-based, multiplexed assay created by modifying the existing Attagene TRANS-FACTORIAL system to include a panel of nuclear receptors from some or all the following species: human (Homo sapiens), african clawed frog (Xenopus laevis), rainbow trout (Oncorhynchus mykiss), japanese medaka (Oryzias latipes), and zebrafish (Danio rerio). The ECOTOX2-FACTORIAL format uses HepG2, a human liver cell line, with measurements taken at 24 hours after chemical dosing in a 24-well plate. ATG_M_06_EcoTox2 is one of 29 assay components calculated in the ATG_EcoTox2 assay. It is designed to make measurements of mRNA induction, a form of inducible reporter, as detected with fluorescence intensity signals by Reverse transcription polymerase chain reaction (RT-PCR) and Capillary electrophoresis technology.The assay endpoint ATG_M_06_EcoTox2 was analyzed in the positive analysis fitting direction relative to DMSO as the negative control and baseline of activity. Using a type of inducible reporter, measures of mRNA for gain-of-signal activity can be used to understand the background control at the transcription factor-level as they relate to the gene. Furthermore, this assay endpoint can be referred to as a secondary readout, because this assay has produced multiple assay endpoints where this one serves a background control function. To generalize the intended target to other relatable targets, this assay endpoint is annotated to the background measurement intended target family, where the subfamily is internal marker.
Human liver HepG2 cells are transiently transfected with multiple reporter transcription units (MRTUs) in 6-well plates using FuGene 6 reagent (Roche; 3 ml FuGene/1 mg DNA). The MRTU constructs are regulated by a cis-regulating element (promoter). Each RTU expresses a GAL4-UAS that regulates the transcription of a nearby target reporter gene sequence. A major difference between the CIS and TRANS system is that in CIS activities of endogenous TFs are measured, whereas the TRANS assay evaluates changes in activities of exogenous, chimeric NR-Gal4 proteins. […] At the end of 24 hour incubation, total RNA was isolated using TriZol reagent (Invitrogen). The isolated RNA is then reverse-transcribed using oligo(dT) primer and Mo-MLV reverse transcriptase (Invitrogen) with DNAse I (Ambion) treatment for 30 min. The one-tenth of the produced cDNA was amplified by PCR using Taq DNA polymerase (Invitrogen) and two reporter sequence-specific primers. […] The fragments were purified using Qiaquick PCR columns (Qiagen), analyzed on an ABI 3130xL genetic analyzer (Applied Biosystems) with peak positions identified by using a set of X-rhodamine (ROX)-labeled MapMarker1000 molecular weight standards (BioVentures). […]

Row | Structure (SMILES) | outcome
1 | O=P(Oc1ccccc1)(Oc1ccccc1)Oc1ccccc1 | inactive
2 | O=C(O)C(F)(F)C(F)(F)C(F)(F)C(F)(F)C(F)(F)C(F)(F)C(F)(F)F | inactive
3 | O=S(=O)(O)C(F)(F)C(F)(F)C(F)(F)C(F)(F)C(F)(F)C(F)(F)F | inactive
4 | CCCCOCN(C(=O)CCl)c1c(CC)cccc1CC | inactive
